We go through 15 molecules from PMC11102866, “Nucleosome-bound NR5A2 structure reveals pioneer factor mechanism by DNA minor groove anchor competition”.

The target in experiment [1] is NR5A2 wild type;histone octamer (Homo sapiens;, UniProt O00482;C0HKE1;Q6ZWY9;P84244;P62806 1-541;2-130;2-126;2-136;2-103, |). Description: SeEN-seq (EMSA of nucleosome library followed by sequencing); 0.8 uM human NR5A2; 20 mM Tris-HCl pH 7.5, 120 mM NaCl, 1 mM MgCl2, 10 uM ZnCl2, 1 mM DTT, 100 ug/ml BSA, room temperature, 30 min; 0.1 uM nucleosome library; high values mean tight binding.

The target of experiment [2] is mouse Nr5a2 wild type;histone octamer (Mus musculus;, UniProt P45448;C0HKE1;Q6ZWY9;P84244;P62806 1-560;2-130;2-126;2-136;2-103, |). In words: SeEN-seq (EMSA of nucleosome library followed by sequencing); 1.2 uM mouse Nr5a2; 20 mM Tris-HCl pH 7.5, 120 mM NaCl, 1 mM MgCl2, 10 uM ZnCl2, 1 mM DTT, 100 ug/ml BSA, room temperature, 30 min; 0.1 uM nucleosome library; high values mean tight binding. For orientation: In EMSA bound probe runs differently from free probe, usually more slowly.

Numbering of substitutions follows the chain as printed. Names and notes keep the numbering of the source.

B1: 52 (nucleosome)
DNA 1: ATCCTGGAGAATCCCGGTGCCGAGGCCGCTCAATTGGTCGTAGACAGCTCTAGCTCAAGGCCAACGCACGTACGCGCTGTCCCCCGCGTTTTAACCGCCAAGGGGATTACTCCCTAGTCTCCAGGCACGTGTCAGATATATACATCCTGTGAT
DNA 2: ATCACAGGATGTATATATCTGACACGTGCCTGGAGACTAGGGAGTAATCCCCTTGGCGGTTAAAACGCGGGGGACAGCGCGTACGTGCGTTGGCCTTGAGCTAGAGCTGTCTACGACCAATTGAGCGGCCTCGGCACCGGGATTCTCCAGGAT
modifications: reconstituted with mouse histones H2A, H2B, H3.3 and H4
As to B1, the binding signal was 0.917 log2 enrichment (bound/unbound, relative to Widom 601) in experiment [1] and 1.16 log2 enrichment (bound/unbound, relative to Widom 601) in experiment [2].

B2: 48 (nucleosome)
DNA 1: ATCCTGGAGAATCCCGGTGCCGAGGCCGCTCAATTGGTCGTAGACAGCTCTCAAGGCCATTAAACGCACGTACGCGCTGTCCCCCGCGTTTTAACCGCCAAGGGGATTACTCCCTAGTCTCCAGGCACGTGTCAGATATATACATCCTGTGAT
DNA 2: ATCACAGGATGTATATATCTGACACGTGCCTGGAGACTAGGGAGTAATCCCCTTGGCGGTTAAAACGCGGGGGACAGCGCGTACGTGCGTTTAATGGCCTTGAGAGCTGTCTACGACCAATTGAGCGGCCTCGGCACCGGGATTCTCCAGGAT
modifications: reconstituted with mouse histones H2A, H2B, H3.3 and H4
B2: the binding signal in experiment [1] was 0.867 log2 enrichment (bound/unbound, relative to Widom 601); in experiment [2], 0.815 log2 enrichment (bound/unbound, relative to Widom 601).

B3: 51 (nucleosome)
DNA 1: B1 DNA 1 with C54T, T55C, C56A, A58G, G60C, C62A
DNA 2: B1 DNA 2 with G92T, C94G, T96C, G98T, A99G, G100A
modifications: reconstituted with mouse histones H2A, H2B, H3.3 and H4
In the case of B3, the binding signal was 0.595 log2 enrichment (bound/unbound, relative to Widom 601) in experiment [1] and 0.567 log2 enrichment (bound/unbound, relative to Widom 601) in experiment [2].

B4: 49 (nucleosome)
DNA 1: B2 DNA 1 with C52T, A53C, G55A, C57G, A59C, T60A
DNA 2: B2 DNA 2 with A94T, T95G, G97C, C99T, T101G, G102A
modifications: reconstituted with mouse histones H2A, H2B, H3.3 and H4
As to B4, the binding signal is 1.14 log2 enrichment (bound/unbound, relative to Widom 601) in experiment [1] and 1.11 log2 enrichment (bound/unbound, relative to Widom 601) in experiment [2].

B5: 50 (nucleosome)
DNA 1: B1 DNA 1 with G53T, T55A, C56A, A57G, A58G, G59C, G60C, C61A, C62A
DNA 2: B1 DNA 2 with G92T, G93T, C94G, C95G, T96C, T97C, G98T, A99T, C101A
modifications: reconstituted with mouse histones H2A, H2B, H3.3 and H4
For B5, the binding signal in experiment [1] is 0.992 log2 enrichment (bound/unbound, relative to Widom 601); in experiment [2], 1.01 log2 enrichment (bound/unbound, relative to Widom 601).

B6: 39 (nucleosome)
DNA 1: ATCCTGGAGAATCCCGGTGCCGAGGCCGCTCAATTGGTCGTTCAAGGCCATAGCACCGCTTAAACGCACGTACGCGCTGTCCCCCGCGTTTTAACCGCCAAGGGGATTACTCCCTAGTCTCCAGGCACGTGTCAGATATATACATCCTGTGAT
DNA 2: ATCACAGGATGTATATATCTGACACGTGCCTGGAGACTAGGGAGTAATCCCCTTGGCGGTTAAAACGCGGGGGACAGCGCGTACGTGCGTTTAAGCGGTGCTATGGCCTTGAACGACCAATTGAGCGGCCTCGGCACCGGGATTCTCCAGGAT
modifications: reconstituted with mouse histones H2A, H2B, H3.3 and H4
Consider B6, for which the binding signal in experiment [1] was 0.783 log2 enrichment (bound/unbound, relative to Widom 601); in experiment [2], 0.704 log2 enrichment (bound/unbound, relative to Widom 601).

B7: 46 (nucleosome)
DNA 1: B1 DNA 1 with T51A, C54G, T55C, A58G, G59C, G60T, C61T, C62A
DNA 2: B1 DNA 2 with G92T, G93A, C94A, C95G, T96C, A99G, G100C, A103T
modifications: reconstituted with mouse histones H2A, H2B, H3.3 and H4
As for B7, the binding signal in experiment [1] was 0.748 log2 enrichment (bound/unbound, relative to Widom 601); in experiment [2], 0.651 log2 enrichment (bound/unbound, relative to Widom 601).

B8: 40 (nucleosome)
DNA 1: B6 DNA 1 with T42A, C43T, A44C, G46A, C48G, A50C, T51A
DNA 2: B6 DNA 2 with A103T, T104G, G106C, C108T, T110G, G111A, A112T
modifications: reconstituted with mouse histones H2A, H2B, H3.3 and H4
In the case of B8, the binding signal is 0.693 log2 enrichment (bound/unbound, relative to Widom 601) in experiment [1] and 0.706 log2 enrichment (bound/unbound, relative to Widom 601) in experiment [2].

B9: 45 (nucleosome)
DNA 1: B6 DNA 1 with T42A, C43G, A45C, G46A, C48T, T51A, A52G, A55C, C56A
DNA 2: B6 DNA 2 with G98T, T99G, T102C, A103T, G106A, C108T, T109G, G111C, A112T
modifications: reconstituted with mouse histones H2A, H2B, H3.3 and H4
With B9, the binding signal in experiment [1] was 0.761 log2 enrichment (bound/unbound, relative to Widom 601); in experiment [2], 0.671 log2 enrichment (bound/unbound, relative to Widom 601).

B10: 44 (nucleosome)
DNA 1: B6 DNA 1 with T42A, C43G, A45C, G46A, G47T, C49A, T51G, A52G, G53C
DNA 2: B6 DNA 2 with C101G, T102C, A103C, G105T, C107A, C108T, T109G, G111C, A112T
modifications: reconstituted with mouse histones H2A, H2B, H3.3 and H4
For the molecule B10, the binding signal was 2.41 log2 enrichment (bound/unbound, relative to Widom 601) in experiment [1] and 1.31 log2 enrichment (bound/unbound, relative to Widom 601) in experiment [2].

B11: 41 (nucleosome)
DNA 1: B6 DNA 1 with T42A, C43G, A44T, A45C, G46A, G47A, C48G, C49G, A50C, T51C
DNA 2: B6 DNA 2 with A103G, T104G, G105C, G106C, C107T, C108T, T109G, T110A, G111C, A112T
modifications: reconstituted with mouse histones H2A, H2B, H3.3 and H4
For the molecule B11, the binding signal in experiment [1] is 2.28 log2 enrichment (bound/unbound, relative to Widom 601); in experiment [2], 1.87 log2 enrichment (bound/unbound, relative to Widom 601).

B12: 7 (nucleosome)
DNA 1: ATCCTGGAGTCAAGGCCAGCCGAGGCCGCTCAATTGGTCGTAGACAGCTCTAGCACCGCTTAAACGCACGTACGCGCTGTCCCCCGCGTTTTAACCGCCAAGGGGATTACTCCCTAGTCTCCAGGCACGTGTCAGATATATACATCCTGTGAT
DNA 2: ATCACAGGATGTATATATCTGACACGTGCCTGGAGACTAGGGAGTAATCCCCTTGGCGGTTAAAACGCGGGGGACAGCGCGTACGTGCGTTTAAGCGGTGCTAGAGCTGTCTACGACCAATTGAGCGGCCTCGGCTGGCCTTGACTCCAGGAT
modifications: reconstituted with mouse histones H2A, H2B, H3.3 and H4
On to B12, for which the binding signal in experiment [1] is 2.59 log2 enrichment (bound/unbound, relative to Widom 601); in experiment [2] it was 2.08 log2 enrichment (bound/unbound, relative to Widom 601).

B13: 42 (nucleosome)
DNA 1: ATCCTGGAGAATCCCGGTGCCGAGGCCGCTCAATTGGTCGTAGATCAAGGCCACACCGCTTAAACGCACGTACGCGCTGTCCCCCGCGTTTTAACCGCCAAGGGGATTACTCCCTAGTCTCCAGGCACGTGTCAGATATATACATCCTGTGAT
DNA 2: ATCACAGGATGTATATATCTGACACGTGCCTGGAGACTAGGGAGTAATCCCCTTGGCGGTTAAAACGCGGGGGACAGCGCGTACGTGCGTTTAAGCGGTGTGGCCTTGATCTACGACCAATTGAGCGGCCTCGGCACCGGGATTCTCCAGGAT
modifications: reconstituted with mouse histones H2A, H2B, H3.3 and H4
Turning to B13, the binding signal in experiment [1] is 2.74 log2 enrichment (bound/unbound, relative to Widom 601); in experiment [2] it was 2.07 log2 enrichment (bound/unbound, relative to Widom 601).

B14: 47 (nucleosome)
DNA 1: B2 DNA 1 with C50T, T51C, C52A, A54G, G56C, C58A, A59C
DNA 2: B2 DNA 2 with T95G, G96T, C98G, T100C, G102T, A103G, G104A
modifications: reconstituted with mouse histones H2A, H2B, H3.3 and H4
With B14, the binding signal in experiment [1] was 1.01 log2 enrichment (bound/unbound, relative to Widom 601); in experiment [2] it was 1.07 log2 enrichment (bound/unbound, relative to Widom 601).

B15: 43 (nucleosome)
DNA 1: B13 DNA 1 with T45C, C46T, A47C, G49A, C51G, A53C, C54A
DNA 2: B13 DNA 2 with G100T, T101G, G103C, C105T, T107G, G108A, A109G
modifications: reconstituted with mouse histones H2A, H2B, H3.3 and H4
As to B15, the binding signal in experiment [1] was 2.58 log2 enrichment (bound/unbound, relative to Widom 601); in experiment [2] it was 1.55 log2 enrichment (bound/unbound, relative to Widom 601).
